# From PubChem
# IL-1B inflam inh – qHTS for Inhibitors of Inflammasome Signaling: IL-1-beta AlphaLISA Primary Screen | THP-1 LPS/ATP IL-1B secretion, AlphaLISA, 16 h; active compounds read low | activity change, % at 57.5 µM | actives 4.7% (n = 360,000) | AID 743279, 2014; in the data active means activity change below about -50%; inconclusive means mostly about -30% to -49%; further: on the % scale 0 is the no-effect control and ±100 the full control effect
#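 Secreted IL-1B measured by AlphaLISA bead assay after 16 h compound exposure of THP-1 cells; compounds (final up to 57.5 uM) added 1 h before LPS (250 ng/mL) and ATP (1.25 mM) stimulation; lower signal means less secretion.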
# DT40 TDP1 CPT – qHTS for Inhibitors of human tyrosyl-DNA phosphodiesterase 1 (TDP1): qHTS in cells in presence of CPT; chicken DT40 Tdp1-/-;hTDP1 cells + 20 nM CPT, ATP luminescence, 48 h; Potency, µM (doses to about 46.2 µM), without a hit: top-dose activity change, negative = growth inhibition, actives largely listed as inhibitors; actives 12% (n = 420,000); further: potency means the concentration at half of the fitted maximal effect; on the % scale 0 is the no-effect control and ±100 the full control effect; nearly all actives have a fitted effect of over 55% in size
#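 Chicken DT40 Tdp1-/- cells stably complemented with human TDP1 were seeded at 400 cells/well in medium containing 20 nM camptothecin, exposed to pin-transferred compounds, and grown at 37 °C for at least 48 hr. Viability was read as ATP luminescence.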
# BCR signal inh – qHTS Assay to Find Inhibitors of Chronic Active B-Cell Receptor Signaling; ABC-DLBCL IkBa-CBG/CBR reporter, luminescence ratio, 4 h; Potency, µM (titrated, usually from 46.1 µM), without a hit: at the top dose activity change, negative = inhibition, actives largely listed as inhibitors; actives 0.05% (n = 340,000); AID 493014, 2011; active means well fitted inhibition curve with a large enough effect in the signal ratio, with a control signal flat, not every such curve was filed as active; inconclusive means small, poorly fitted or top-dose-only effect, or effect the other way, or a change in a side signal; the % refers to the signal ratio;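 further: potency means the concentration at half of the fitted maximal effect; plate controls were basal doxycycline-induced cells for no effect and cells given 10 µM MG132 for full effect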
#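 Concentration-response series (up to 46 uM) were applied to TMD8 dual-reporter cells for 4 h at 37C with doxycycline. Green/red ratio, after filter-overlap correction, defined %Activity; red signal alone was normalised to basal cells and zero luminescence.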
# TDP1 cell noCPT – qHTS for Inhibitors of human tyrosyl-DNA phosphodiesterase 1 (TDP1): qHTS in cells in absence of CPT. DT40 Tdp1-/- hTDP1 cells, no CPT, ATP luminescence, 48 h. Potency, µM (highest dose often 46.2 µM), without a hit: at the highest dose activity change, negative = growth inhibition, actives largely listed as inhibitors. actives 15% (n = 420,000). AID 686978, 2013; further: potency means the concentration at half of the fitted maximal effect; on the % scale 0 is the no-effect control and ±100 the full control effect; nearly all actives have a fitted effect of over 55% in size
#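 Growth kinetics read by CellTiter-Glo luminescence after ≥48 hr at 37 °C. Cells: DT40 Tdp1-/- stably carrying human TDP1, 400 per well, compound exposure in the absence of CPT (DMSO vehicle).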
# MCF10A rereplic – A quantitative high throughput screen for small molecules that induce DNA re-replication in MCF 10a normal breast cells; MCF 10A DNA re-replication, Hoechst nuclear intensity, 48 h; Potency, µM (series often up to 46.1 µM), for the others: top-dose activity, positive = re-replication, usual class: activators; actives 2.9% (n = 350,000); further: potency means the concentration at half of the fitted maximal effect; % of control where 0% means no effect; nearly all actives have a fitted effect of over 50% in size
# SW480 rereplic – A quantitative high throughput screen for small molecules that induce DNA re-replication in SW480 colon adenocarcinoma cells | SW480 DNA re-replication, Hoechst DNA content imaging, 48 h | Potency, µM (highest dose often 46.1 µM), for the others: top-dose re-replication activation, most hits filed as activators | actives 1.8% (n = 340,000) | AID 624297, 2012; further: potency means the concentration at half of the fitted maximal effect; % of control where 0% means no effect; nearly all actives have a fitted effect of over 55% in size
#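 DNA re-replication was detected as more nuclei of elevated Hoechst intensity after 48 hr exposure to compound (23 nL pinned per well of 250 cells).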
# The depositor's hits bear a star; u = inconclusive; x = no result shown; [ ] = remark or other dose. Compounds with a hit are over-represented: about 19% of the library has one in this group of screens. Unless noted, the call rests on the fitted dose curve; in most records, active means well fitted curve in the direction sought with a large enough effect; inconclusive means small, poorly fitted or top-dose-only effect, or another doubt; inactive means no such curve, though single readings can be large; an effect the other way counts as inactive or inconclusive.
SMILES,IL-1B inflam inh,DT40 TDP1 CPT,BCR signal inh,TDP1 cell noCPT,MCF10A rereplic,SW480 rereplic
O=C(NCc1cccnc1)c1cn(-c2ccccc2)nc1-c1ccccc1,-17.0,11.7%,6.5%,-10.3%,-50.6%,-49.8%
CCOC(=O)[C@]12CCC=C1N(CCC1=CCCCC1)C(=O)[C@H](CC(=O)NCCC(C)C)C2,0.0,u,x,16.4µM*,x,x
O=C(/C=C/c1cccnc1)c1cccc(O)c1,-2.8,2.91µM*,u,2.91µM*,u,u
O=S(=O)(c1ccc(Cl)c(Cl)c1)c1snnc1-c1ccccc1,-116.3*,2.59µM*,u,3.26µM*,4.61µM*,1.3µM*
Cc1cc2nn(-c3cccc4ccccc34)nc2cc1NC(=O)c1cccs1,u,23.1µM*,u,-72.4%,9.1%,-0.8%
COc1ccc(C2=Nc3ccccc3N(C(=O)Cc3cc(OC)cc(OC)c3)C2C(=O)NC(C)C)cc1 (configuration not stated),-21.5,u,x,-21.1%,x,x
COCCCNCCOc1ccccc1-c1ccccc1,-29.7,12.8%,-0.6%,u,1.6%,-2.2%
COc1cccc(CN2CC(C(=O)NCCc3cn4cccnc4n3)CCC2=O)c1 (configuration not stated),2.2,-3.0%,x,-17.4%,x,x
Cc1[nH]c2ccccc2c1C(=O)CSc1nc2cc(S(=O)(=O)N3CCCCC3)ccc2o1,-16.5,23.1µM*,3.4%,20.6µM*,18.3%,10.3%
CCOC(=O)c1cnc2ccc(C)cc2c1NCCN1CCOCC1,u,-17.9%,0.5%,-23.9%,1.2%,-16.0%
Cc1cccc(OCC(=O)Nc2ccccc2OCc2cc(=O)n3cc(C)ccc3n2)c1,x,13µM*,x,u,x,x
OCCC1CN(CCCc2ccccc2)CCN1CCc1ccccc1 (configuration not stated),-8.4,u,0.9%,u,20.6µM*,-6.2%
CCN(Cc1ccccc1)N=Nc1ccccc1,37.6,-15.6%,x,-25.3%,x,x
O=C(COC(=O)C1=NN(c2ccccc2)C(=O)CC1)Nc1nc(-c2ccc(F)cc2)cs1,-1.5,u,6.9%,-17.8%,4.9%,u
FC(F)(F)c1cc(CCN2CCNC[C@@H]2Cc2ccccc2)cc(C(F)(F)F)c1,-13.2,20.6µM*,x,u,u,0.2%
O=C(NCc1ccco1)/C(=C/C=C\c1ccccc1)NC(=O)c1ccc(Br)o1,-8.2,16.4µM*,-2.0%,u,u,u
Cc1ccc(N2CC(C(=O)N3CCN(Cc4ccc5c(c4)OCO5)CC3)CC2=O)cc1 (configuration not stated),6.4,5.0%,6.4%,u,7.4%,-1.5%
CCN1CCN(c2nnc(-n3cccc3C(=O)NCc3ccccc3OC)s2)CC1,x,16.4µM*,x,u,x,x
CCOc1ccccc1N1CC(c2nc3ccccc3n2CCCCOc2ccccc2)CC1=O (configuration not stated),x,-7.4%,x,-7.8%,x,x
Cc1ccccc1CN1CCNC(=O)C1CC(=O)NC1CCCCCCC1 (configuration not stated),-13.5,u,-8.1%,-22.9%,1.4%,-1.6%
COC(=O)C[C@H]1CC[C@H](NC(=O)c2cccc(F)c2)[C@@H](CO)O1,0.0,8.8%,x,16.8%,x,x
N#CCc1ccc(NC(=O)Nc2cccc(Cl)c2)cc1,-29.7,16.4µM*,-8.8%,u,21.9%,2.1%
Cc1c(CN2CCN(CC(C)(C)C)C(CCO)C2)[nH]c2ccccc12 (configuration not stated),22.1,0.4%,-7.6%,u,15.4%,1.1%
Cc1c(F)cccc1NS(=O)(=O)c1ccc2c(c1)n(C)c(=O)c(=O)n2C,-5.8,-8.2%,2.2%,-26.3%,u,u
